Laboratory results reported in ChEMBL document CHEMBL4513216, “Probing the Open Global Health Chemical Diversity Library for Multistage-Active Starting Points for Next-Generation Antimalarials” (ACS Infect Dis, 2020).
Out of some 69,000 compounds screened, about 8,600 (12%) showed an effect of 50% or more. Only a selection was taken, and strong results are over-represented in it overall.

Each compound was assayed on Plasmodium berghei (assay: Screen against P. berghei liver stage (PbLuc), transformed with Luciferase, at 10uM). Details: tested at 10 uM.
Type: functional, HepG2

| Compound | INHIBITION [%] |
| --- | --- |
| CN(C)S(=O)(=O)NCc1cccnc1Oc1ccccc1F | 5.46 |
| CC(=O)N(Cc1ncc(C)o1)C1CCN(CCc2cnn(C)c2)C1 (stereo not given) | -36.1 |
| CC(CNC(=O)N1CCSCC1)Cc1cccs1 (stereo not given) | -18.2 |
| CC(C)Cc1noc(CN(C)C(=O)CCNC(=O)c2ccccc2F)n1 | 51.5 |
| O=C(NC1CCc2c(ccc(=O)n2CC2CC2)C1)c1cscn1 (stereo not given) | 41.2 |
| O=C(c1cnco1)N1C[C@@H](O)[C@H](Oc2cccc(F)c2)C1 | 5.11 |
| CC(C)c1noc(C[S+]([O-])CC(=O)Nc2cc(F)ccc2F)n1 (stereo not given) | 56.3 |
| NC(=O)C1(Cc2ccc(-c3ccccc3)cc2)CCCNC1 (stereo not given) | -0.232 |
| CC(C)(C)Nc1c(C2CCN(C(=O)C3CC3)CC2)nc2ccccn12 | 26.355 |
| Cc1ccccc1NC(=O)N1CCN(Cc2noc(C3CC3)n2)CC1 | 58.5 |
| O=C(NC1CCN(c2ccc(-c3ccccc3F)nn2)C1)c1cc[nH]n1 (stereo not given) | 49.5 |
| Cc1cnn(CCNCc2c(C)nn(C)c2Cl)c1 | 19.2 |
| Cc1nc2cc(=O)[nH]n2c(C)c1CC(=O)Nc1cnn(C)c1 | 15 |
| Cc1nc(C)n(CCNS(=O)(=O)NCc2ccccc2)n1 | 49.9 |
| COc1ncccc1NC(=O)NC(CCCO)c1ccccc1 (stereo not given) | 25.4 |
| CC(c1cccs1)N(C)Cc1cnc(-c2ccccn2)nc1 (stereo not given) | 66.5 |
| CC(=O)N1C[C@H]2CCCN(c3ncc(C)cn3)[C@H]2C1 | 45.8 |
| C[C@@H]1C[C@@H]2CCN(Cc3nccs3)C[C@H]2O1 | 40.8 |
| COCCN(Cc1ccc(C)cc1)Cc1nccn1C | 43.4 |
| CSCCC(NC(=O)c1ccc2ccccc2n1)C(=O)NC(C)C (stereo not given) | 40.5 |
| Cc1ccc(C(=O)N2CC[C@@H]3[C@H]2CCC(=O)N3c2ccccc2)o1 | 31.8 |
| CO[C@@H]1CCN(c2nnc(C)s2)C[C@@H]1Cc1cccc(C)c1 | 2.41 |
| CC(C)Cc1cc(NC(=O)c2ccccc2)n(C)n1 | 10 |
| Cc1ccc(-n2cnc(Cl)c2CO)cc1 | 40.9 |
| CCOCC1c2c(ncn2C)CCN1C(=O)c1cscn1 (stereo not given) | 60.2 |

| Compound | INHIBITION [%] |
| --- | --- |
| Cn1cc(N2CCCC(NCc3cccc4c3OCCCO4)C2)cn1 (stereo not given) | 11.1 |
| OCCN1CCN(CCOCC(F)(F)F)CC1 | 28.3 |
| OCC1(O)CCCN(Cc2noc(-c3ccccc3)n2)C1 (stereo not given) | 9.41 |
| CCOc1nnc(CN2CCN(CCOC)CC2)s1 | 53.4 |
| Cc1ccc(CN2C[C@@H]3CCCO[C@@H]3[C@H](NS(C)(=O)=O)C2)o1 | 46.6 |
| O=C(c1cccs1)N1CCC(Cn2nc(-c3ccco3)ccc2=O)CC1 | 33.5 |
| Cc1nnc2n1CC(CNc1ncnc3ccccc13)CC2 (stereo not given) | 22 |
| O=C1CCCN1C(CNS(=O)(=O)C1CC1)Cc1cccc(F)c1 (stereo not given) | 58.5 |
| N#Cc1cc(F)ccc1CN1CCCC1Cn1cccn1 (stereo not given) | 66.7 |
| COCCCNS(=O)(=O)c1cccc(CSC)c1 | -15.7 |
| O=C(O)c1ccc2c(CN3CCCC3)c[nH]c2c1 | 42.3 |
| CNC(=O)C1CN(C)CCN1c1nc(C)cc(C)n1 (stereo not given) | -5.8 |
| CC(C)c1nn(C)c(N2CCOCC2)c1CNCc1nncn1C | -18.9 |
| CCOc1ccc(Cl)cc1C1CCCN1 (stereo not given) | 18.2 |
| CCS(=O)(=O)N1CCC2(CCCN(Cc3ccc(F)c(F)c3)C2=O)C1 (stereo not given) | 39.4 |
| Cc1ccc(C(=O)NCCCNS(C)(=O)=O)cc1-n1cccc1 | 51.3 |
| CC(=O)NCCCC(=O)NC(C)c1nnc2n1CCC2 (stereo not given) | 1.75 |
| Cc1ccnc(C2CCN(C(=O)c3cnn(C)c3)CC2)n1 | 50.3 |
| COC(=O)C(C)Sc1nnnn1C1CCOCC1 (stereo not given) | 23.6 |
| CCCn1c(C)c(CC(=O)NCC(N)=O)c2c1CC(C)(C)CC2=O | -13.3 |
| CCN1CCC(CC(=O)NCCc2nc(O)cc(O)n2)CC1 | -16.3 |
| Cc1cc(N(C)CCCn2cccn2)nc(-c2cccnc2)n1 | -37.2 |
| c1coc(-c2nc(CNC3CCCNC3)no2)c1 (stereo not given) | -25.6 |
| O=C(Nc1ccc(CCN2CCOCC2)cc1)C1CC1 | 6.35 |
| NC(=O)COc1ccc(CNCc2ccc(F)cc2F)cc1 | 6.8 |

| Compound | INHIBITION [%] |
| --- | --- |
| O=C(Nc1ccc(-c2csnn2)cc1)NC(CCO)C1CC1 (stereo not given) | 6.11 |
| O=C([C@@H]1CCCO1)N1CCOCC2(CCN(Cc3cccnc3)C2)C1 (stereo not given in full) | 40.3 |
| Cc1cc(C)nc(N2CCCC(c3nccn3CCCN(C)C)C2)c1 (stereo not given) | 17.1 |
| CC(C)CC(=O)N1CCN(C(=O)NC(C)C)CC2(CC(=O)N(C)C2)C1 (stereo not given) | 34.4 |
| CC(c1ccco1)N(C(=O)CNc1ccc(C#N)cc1)C1CC1 (stereo not given) | 21.5 |
| COCCN(C)Cc1nc(-c2cccc(F)c2F)oc1C | 51.9 |
| Fc1cccc2[nH]c(CN3CCc4cncnc4C3)nc12 | 52.8 |
| CCC(C)NC(=O)c1cc(S(=O)(=O)N2CCCC2)c(C)s1 (stereo not given) | 28.3 |
| O=C(CC1CC1)N1C[C@@H](O)[C@H](N2CCN(c3ccccc3)CC2)C1 | 30.25 |
| CN(C)S(=O)(=O)N1CC[C@]2(C[C@H](Oc3ncccc3F)CO2)C1 | 34.1 |
| COc1c(CNCc2ccnc(N3CCOCC3)c2)c(C)nn1C | 19.4 |
| O=C(NC1CCC2(CCC(=O)N2CC2CC2)CC1)c1cnccn1 (stereo not given) | -40.5 |
| CCN1CCC(CC(=O)N2CCc3sc(C(=O)N(C)C)cc3C2)CC1 | 64 |
| Cc1cc(F)ccc1CCNC(=O)NCC(C)N1CCOCC1 (stereo not given) | 11.1 |
| CN(C)C(=O)N1C[C@H](Oc2ccccn2)[C@H]2OCCC[C@H]21 | -6.32 |
| O=C(c1ccc(F)c(F)c1)N1C[C@H]2CNC[C@H]2C1 | 5.04 |
| O=S(=O)(c1cnccc1N1CCN(CCO)CC1)N1CCCCC1 | 8.38 |
| CC(=O)N1CCCC1c1nccnc1NCc1cccnc1 (stereo not given) | -9.51 |
| Cc1oncc1C(=O)NCC1(O)CCc2ccccc2C1 (stereo not given) | 67.1 |
| COc1ccc(C)cc1CN1CCCC1Cn1nc(C)nc1C (stereo not given) | 25.3 |
| CC(C)Oc1ccc(CNC(=O)CC(F)(F)F)cc1F | -4.69 |
| Cc1cc(-c2cnc(N3CCC(O)CC3)nc2-c2cccnc2C)on1 | 11.1 |
| CSCCCN1CCC(c2nnc(Cn3ccnc3)n2C2CC2)CC1 | -79.3 |
| COCCOc1ccc(CNCC2CNc3cc(C)nn3C2)cn1 (stereo not given) | 25.995 |
| O=C(O)c1ccc(S(=O)(=O)Nc2ccccc2CC(F)(F)F)c(F)c1 | 53.3 |
